Test [1] addresses T1, Dual specificity tyrosine-phosphorylation-regulated kinase 2 (Homo sapiens) (UniProt Q92630).
T1 sequence (whole entry): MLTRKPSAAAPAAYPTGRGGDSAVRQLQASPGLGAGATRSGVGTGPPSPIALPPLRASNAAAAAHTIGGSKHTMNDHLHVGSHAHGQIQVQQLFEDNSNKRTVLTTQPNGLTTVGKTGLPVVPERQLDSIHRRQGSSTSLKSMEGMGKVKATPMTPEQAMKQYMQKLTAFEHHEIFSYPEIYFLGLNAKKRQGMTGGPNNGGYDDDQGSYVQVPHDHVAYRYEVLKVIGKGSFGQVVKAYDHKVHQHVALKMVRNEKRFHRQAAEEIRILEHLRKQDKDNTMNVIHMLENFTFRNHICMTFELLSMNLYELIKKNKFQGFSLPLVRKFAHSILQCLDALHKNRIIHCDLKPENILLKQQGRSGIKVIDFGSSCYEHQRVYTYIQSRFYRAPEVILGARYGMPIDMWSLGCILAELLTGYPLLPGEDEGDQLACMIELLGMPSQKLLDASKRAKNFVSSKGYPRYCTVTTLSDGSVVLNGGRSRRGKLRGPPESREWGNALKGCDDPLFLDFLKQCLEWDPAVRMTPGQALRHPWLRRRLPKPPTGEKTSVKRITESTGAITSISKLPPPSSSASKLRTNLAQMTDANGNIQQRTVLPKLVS
The note with it: at 10 µM.

The target of test [2] is Ephrin type-A receptor 2 (Homo sapiens) (UniProt P29317). The note with it: at 1 µM.
Test [3] has the same target. As to conditions: at 10 µM.
The target in test [4] is Ephrin type-A receptor 4 (Homo sapiens) (UniProt P54764). The note with it: at 1 µM.
For test [5] the target is unchanged. The note with it: at 10 µM.
In test [6] the target is Ephrin type-A receptor 5 (Homo sapiens) (UniProt P54756). The note with it: at 1 µM.
The target is the same in test [7]. The note with it: at 10 µM.
The target in test [8] is Ephrin type-A receptor 7 (Homo sapiens) (UniProt Q15375). As to conditions: at 1 µM.
For test [9] the target is unchanged. The note with it: at 10 µM.
Test [10] deals with T2, Serine/threonine-protein kinase 17A (Homo sapiens) (UniProt Q9UEE5).
T2 sequence (whole entry): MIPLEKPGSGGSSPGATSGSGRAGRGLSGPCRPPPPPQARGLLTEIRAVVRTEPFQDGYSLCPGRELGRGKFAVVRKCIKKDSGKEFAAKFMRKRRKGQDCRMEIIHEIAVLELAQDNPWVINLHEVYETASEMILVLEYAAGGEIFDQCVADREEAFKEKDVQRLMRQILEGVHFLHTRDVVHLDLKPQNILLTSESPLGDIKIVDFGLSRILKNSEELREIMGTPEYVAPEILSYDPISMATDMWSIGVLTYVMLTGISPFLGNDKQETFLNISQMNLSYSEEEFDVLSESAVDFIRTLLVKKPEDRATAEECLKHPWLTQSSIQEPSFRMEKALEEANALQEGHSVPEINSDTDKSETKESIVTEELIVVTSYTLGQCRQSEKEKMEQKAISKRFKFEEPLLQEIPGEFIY
The note with it: at 1 µM.

For test [11], the target named is T2, Serine/threonine-protein kinase 17A (Homo sapiens). The note with it: at 10 µM.
In test [12] the target is T1, Dual specificity tyrosine-phosphorylation-regulated kinase 2 (Homo sapiens). As to conditions: at 1 µM.
The target in test [13] is T3, Ephrin type-A receptor 1 (Homo sapiens) (UniProt P21709).
T3 sequence (whole entry): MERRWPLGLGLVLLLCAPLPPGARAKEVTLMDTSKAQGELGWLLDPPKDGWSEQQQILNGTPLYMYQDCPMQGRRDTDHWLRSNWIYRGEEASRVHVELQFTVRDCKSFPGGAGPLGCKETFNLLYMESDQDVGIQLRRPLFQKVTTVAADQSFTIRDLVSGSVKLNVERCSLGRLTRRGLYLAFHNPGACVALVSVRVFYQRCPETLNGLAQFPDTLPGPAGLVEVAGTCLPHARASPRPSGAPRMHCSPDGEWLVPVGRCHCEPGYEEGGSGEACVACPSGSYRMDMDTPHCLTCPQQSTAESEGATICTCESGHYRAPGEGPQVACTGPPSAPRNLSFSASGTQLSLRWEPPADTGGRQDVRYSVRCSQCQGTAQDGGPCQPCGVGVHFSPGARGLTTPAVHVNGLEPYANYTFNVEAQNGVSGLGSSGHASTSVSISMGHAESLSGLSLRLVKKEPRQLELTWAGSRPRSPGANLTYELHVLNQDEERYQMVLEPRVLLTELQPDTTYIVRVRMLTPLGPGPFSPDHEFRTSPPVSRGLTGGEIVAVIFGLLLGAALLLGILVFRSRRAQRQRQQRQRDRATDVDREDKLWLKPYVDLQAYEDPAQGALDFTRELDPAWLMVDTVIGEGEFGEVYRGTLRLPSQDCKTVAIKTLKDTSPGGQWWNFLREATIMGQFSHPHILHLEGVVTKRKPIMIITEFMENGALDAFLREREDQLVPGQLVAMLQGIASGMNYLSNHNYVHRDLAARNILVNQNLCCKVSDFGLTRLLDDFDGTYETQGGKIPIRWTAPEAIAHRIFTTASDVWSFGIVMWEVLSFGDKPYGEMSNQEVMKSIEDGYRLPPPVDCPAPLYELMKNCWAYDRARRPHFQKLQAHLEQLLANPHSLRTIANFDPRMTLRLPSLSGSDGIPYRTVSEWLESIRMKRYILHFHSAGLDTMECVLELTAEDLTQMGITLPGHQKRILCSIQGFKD
The note with it: at 1 µM.

In test [14] the target is T3, Ephrin type-A receptor 1 (Homo sapiens). As to conditions: at 10 µM.
The target in test [15] is T4, Ephrin type-A receptor 3 (Homo sapiens) (UniProt P29320).
T4 sequence (whole entry): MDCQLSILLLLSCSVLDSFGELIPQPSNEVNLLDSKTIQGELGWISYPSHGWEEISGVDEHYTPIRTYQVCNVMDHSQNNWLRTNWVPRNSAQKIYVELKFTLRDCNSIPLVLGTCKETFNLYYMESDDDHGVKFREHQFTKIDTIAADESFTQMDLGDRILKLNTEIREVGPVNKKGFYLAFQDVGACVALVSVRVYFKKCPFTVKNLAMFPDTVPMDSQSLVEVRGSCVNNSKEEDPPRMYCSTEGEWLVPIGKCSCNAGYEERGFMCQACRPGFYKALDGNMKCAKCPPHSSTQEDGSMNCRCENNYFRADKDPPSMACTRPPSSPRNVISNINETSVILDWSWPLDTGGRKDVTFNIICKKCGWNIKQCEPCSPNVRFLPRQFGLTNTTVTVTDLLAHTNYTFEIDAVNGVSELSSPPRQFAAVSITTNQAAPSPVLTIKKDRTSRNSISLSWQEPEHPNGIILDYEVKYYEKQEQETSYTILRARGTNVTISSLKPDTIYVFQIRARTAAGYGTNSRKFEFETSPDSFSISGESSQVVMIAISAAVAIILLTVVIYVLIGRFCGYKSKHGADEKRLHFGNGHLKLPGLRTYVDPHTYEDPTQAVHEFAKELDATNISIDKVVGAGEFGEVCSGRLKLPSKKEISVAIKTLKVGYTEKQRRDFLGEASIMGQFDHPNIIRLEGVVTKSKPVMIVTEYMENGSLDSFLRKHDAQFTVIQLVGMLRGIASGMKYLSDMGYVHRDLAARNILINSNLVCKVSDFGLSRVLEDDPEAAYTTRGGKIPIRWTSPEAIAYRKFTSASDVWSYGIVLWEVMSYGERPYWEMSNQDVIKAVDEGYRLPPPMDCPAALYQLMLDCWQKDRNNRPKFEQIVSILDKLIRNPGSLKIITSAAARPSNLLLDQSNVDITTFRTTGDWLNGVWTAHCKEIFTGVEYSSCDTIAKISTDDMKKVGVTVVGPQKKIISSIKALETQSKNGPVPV
The note with it: at 1 µM.

Test [16] addresses T4, Ephrin type-A receptor 3 (Homo sapiens). The note with it: at 10 µM.
Test [17] deals with T5, Ephrin type-A receptor 8 (Homo sapiens) (UniProt P29322).
T5 sequence (whole entry): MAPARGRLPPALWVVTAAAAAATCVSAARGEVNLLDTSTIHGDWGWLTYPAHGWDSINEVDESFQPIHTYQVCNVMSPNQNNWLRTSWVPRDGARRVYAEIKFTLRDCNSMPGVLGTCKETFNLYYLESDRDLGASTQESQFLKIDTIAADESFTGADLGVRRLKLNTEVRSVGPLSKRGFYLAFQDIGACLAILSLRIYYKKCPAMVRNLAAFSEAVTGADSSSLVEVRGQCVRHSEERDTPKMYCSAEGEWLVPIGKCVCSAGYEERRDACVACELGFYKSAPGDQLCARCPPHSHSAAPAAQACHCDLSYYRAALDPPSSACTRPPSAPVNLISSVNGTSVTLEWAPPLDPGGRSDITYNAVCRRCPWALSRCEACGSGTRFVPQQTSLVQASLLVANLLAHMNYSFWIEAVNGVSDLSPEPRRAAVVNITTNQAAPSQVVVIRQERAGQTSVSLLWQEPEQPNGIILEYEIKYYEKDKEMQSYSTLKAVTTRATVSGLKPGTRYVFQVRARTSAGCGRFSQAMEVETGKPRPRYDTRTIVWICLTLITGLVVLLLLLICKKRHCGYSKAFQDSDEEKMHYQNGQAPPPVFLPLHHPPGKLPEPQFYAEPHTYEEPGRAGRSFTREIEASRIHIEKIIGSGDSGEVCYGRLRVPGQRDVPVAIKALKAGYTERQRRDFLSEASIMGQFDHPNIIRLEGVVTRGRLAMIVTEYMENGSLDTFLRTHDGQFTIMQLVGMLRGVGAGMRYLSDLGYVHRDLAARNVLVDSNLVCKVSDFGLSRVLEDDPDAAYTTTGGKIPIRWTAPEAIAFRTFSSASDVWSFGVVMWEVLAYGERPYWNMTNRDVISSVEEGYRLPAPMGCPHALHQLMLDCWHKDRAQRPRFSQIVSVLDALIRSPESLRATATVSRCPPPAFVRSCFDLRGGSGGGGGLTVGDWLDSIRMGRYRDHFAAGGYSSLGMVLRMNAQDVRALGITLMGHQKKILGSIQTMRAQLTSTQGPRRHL
As to conditions: at 1 µM.

Test [18] has as its target T5, Ephrin type-A receptor 8 (Homo sapiens). As to conditions: at 10 µM.
The target in test [19] is T6, Ephrin type-B receptor 1 (Homo sapiens) (UniProt P54762).
T6 sequence (whole entry): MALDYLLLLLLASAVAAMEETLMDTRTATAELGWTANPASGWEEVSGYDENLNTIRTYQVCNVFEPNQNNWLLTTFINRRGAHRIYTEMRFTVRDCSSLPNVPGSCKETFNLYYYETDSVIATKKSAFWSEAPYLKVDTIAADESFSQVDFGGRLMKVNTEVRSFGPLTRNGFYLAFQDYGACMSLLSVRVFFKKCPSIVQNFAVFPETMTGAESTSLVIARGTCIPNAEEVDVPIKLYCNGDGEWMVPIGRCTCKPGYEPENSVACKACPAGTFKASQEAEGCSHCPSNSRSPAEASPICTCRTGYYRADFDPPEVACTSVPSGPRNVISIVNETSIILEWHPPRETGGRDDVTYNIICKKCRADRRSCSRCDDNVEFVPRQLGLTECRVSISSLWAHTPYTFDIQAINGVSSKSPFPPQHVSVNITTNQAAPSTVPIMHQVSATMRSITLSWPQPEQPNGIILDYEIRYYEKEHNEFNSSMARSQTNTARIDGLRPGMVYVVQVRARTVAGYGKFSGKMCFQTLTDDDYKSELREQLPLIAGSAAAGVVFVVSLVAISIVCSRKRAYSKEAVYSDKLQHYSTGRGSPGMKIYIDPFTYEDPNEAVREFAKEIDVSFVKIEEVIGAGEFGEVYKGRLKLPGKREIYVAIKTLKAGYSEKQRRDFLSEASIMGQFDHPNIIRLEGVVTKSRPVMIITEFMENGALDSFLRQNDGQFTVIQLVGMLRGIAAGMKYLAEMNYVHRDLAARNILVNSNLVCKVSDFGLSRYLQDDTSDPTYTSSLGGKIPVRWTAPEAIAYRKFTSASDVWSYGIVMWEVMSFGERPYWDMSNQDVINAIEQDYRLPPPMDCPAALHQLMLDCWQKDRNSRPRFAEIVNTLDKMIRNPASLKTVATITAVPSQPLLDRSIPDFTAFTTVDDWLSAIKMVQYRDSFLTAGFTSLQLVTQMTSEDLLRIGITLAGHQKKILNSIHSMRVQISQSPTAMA
As to conditions: at 1 µM.

Ephrin type-A receptor 7 (Homo sapiens), sequence (Q15375 28-998 limits assumed): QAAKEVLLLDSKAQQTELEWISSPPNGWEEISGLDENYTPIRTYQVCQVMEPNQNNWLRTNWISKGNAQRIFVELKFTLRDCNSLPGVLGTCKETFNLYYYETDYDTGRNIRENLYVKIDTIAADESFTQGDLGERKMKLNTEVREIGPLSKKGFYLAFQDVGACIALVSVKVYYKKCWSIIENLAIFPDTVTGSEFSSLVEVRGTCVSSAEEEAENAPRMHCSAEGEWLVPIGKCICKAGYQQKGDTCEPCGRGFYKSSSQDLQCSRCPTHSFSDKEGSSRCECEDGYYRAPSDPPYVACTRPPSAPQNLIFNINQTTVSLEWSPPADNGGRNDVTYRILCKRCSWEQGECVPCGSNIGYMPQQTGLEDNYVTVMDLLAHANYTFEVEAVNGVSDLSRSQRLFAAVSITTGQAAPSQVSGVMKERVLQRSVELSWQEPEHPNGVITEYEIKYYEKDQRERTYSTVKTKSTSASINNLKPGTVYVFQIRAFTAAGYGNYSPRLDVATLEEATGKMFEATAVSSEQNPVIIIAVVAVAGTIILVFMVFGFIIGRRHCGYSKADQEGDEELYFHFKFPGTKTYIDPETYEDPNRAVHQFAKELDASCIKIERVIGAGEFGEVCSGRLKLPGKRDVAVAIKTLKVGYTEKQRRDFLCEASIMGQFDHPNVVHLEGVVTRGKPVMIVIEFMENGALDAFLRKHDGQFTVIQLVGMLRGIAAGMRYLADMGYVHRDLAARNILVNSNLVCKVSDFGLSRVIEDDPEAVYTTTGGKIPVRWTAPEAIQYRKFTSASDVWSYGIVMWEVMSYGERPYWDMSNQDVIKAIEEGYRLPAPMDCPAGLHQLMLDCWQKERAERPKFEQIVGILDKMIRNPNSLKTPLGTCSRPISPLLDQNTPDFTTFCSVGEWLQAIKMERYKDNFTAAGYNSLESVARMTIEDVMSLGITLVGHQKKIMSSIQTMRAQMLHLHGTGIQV
Ephrin type-A receptor 5 (Homo sapiens), sequence (P54756 whole entry): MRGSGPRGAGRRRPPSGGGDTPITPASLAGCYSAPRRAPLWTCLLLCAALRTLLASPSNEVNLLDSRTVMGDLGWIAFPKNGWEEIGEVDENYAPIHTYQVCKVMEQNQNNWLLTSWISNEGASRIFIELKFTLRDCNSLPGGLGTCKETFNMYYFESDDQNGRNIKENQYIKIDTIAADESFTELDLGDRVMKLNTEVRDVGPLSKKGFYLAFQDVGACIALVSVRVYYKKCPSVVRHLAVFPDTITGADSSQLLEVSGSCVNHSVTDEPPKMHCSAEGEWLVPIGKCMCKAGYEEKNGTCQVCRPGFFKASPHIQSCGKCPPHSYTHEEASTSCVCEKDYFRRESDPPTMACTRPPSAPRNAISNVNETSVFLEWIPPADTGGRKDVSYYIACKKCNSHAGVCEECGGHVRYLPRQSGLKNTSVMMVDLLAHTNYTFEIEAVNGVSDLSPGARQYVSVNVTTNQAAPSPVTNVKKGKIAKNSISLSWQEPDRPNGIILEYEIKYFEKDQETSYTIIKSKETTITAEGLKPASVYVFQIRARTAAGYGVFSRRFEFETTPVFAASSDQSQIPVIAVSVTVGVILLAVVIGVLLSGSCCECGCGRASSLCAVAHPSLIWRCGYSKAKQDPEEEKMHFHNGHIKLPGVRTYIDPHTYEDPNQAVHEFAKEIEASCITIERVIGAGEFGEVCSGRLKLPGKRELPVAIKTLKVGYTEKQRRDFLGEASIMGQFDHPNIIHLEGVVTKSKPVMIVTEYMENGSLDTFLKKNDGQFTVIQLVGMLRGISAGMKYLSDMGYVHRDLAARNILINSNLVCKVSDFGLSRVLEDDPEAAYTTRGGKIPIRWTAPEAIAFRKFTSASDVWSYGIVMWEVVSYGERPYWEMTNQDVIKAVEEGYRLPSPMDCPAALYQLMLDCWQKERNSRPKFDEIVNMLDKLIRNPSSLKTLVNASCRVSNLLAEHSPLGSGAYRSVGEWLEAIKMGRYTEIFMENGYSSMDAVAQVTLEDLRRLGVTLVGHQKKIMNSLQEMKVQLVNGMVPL
Ephrin type-A receptor 4 (Homo sapiens), sequence (P54764 whole entry): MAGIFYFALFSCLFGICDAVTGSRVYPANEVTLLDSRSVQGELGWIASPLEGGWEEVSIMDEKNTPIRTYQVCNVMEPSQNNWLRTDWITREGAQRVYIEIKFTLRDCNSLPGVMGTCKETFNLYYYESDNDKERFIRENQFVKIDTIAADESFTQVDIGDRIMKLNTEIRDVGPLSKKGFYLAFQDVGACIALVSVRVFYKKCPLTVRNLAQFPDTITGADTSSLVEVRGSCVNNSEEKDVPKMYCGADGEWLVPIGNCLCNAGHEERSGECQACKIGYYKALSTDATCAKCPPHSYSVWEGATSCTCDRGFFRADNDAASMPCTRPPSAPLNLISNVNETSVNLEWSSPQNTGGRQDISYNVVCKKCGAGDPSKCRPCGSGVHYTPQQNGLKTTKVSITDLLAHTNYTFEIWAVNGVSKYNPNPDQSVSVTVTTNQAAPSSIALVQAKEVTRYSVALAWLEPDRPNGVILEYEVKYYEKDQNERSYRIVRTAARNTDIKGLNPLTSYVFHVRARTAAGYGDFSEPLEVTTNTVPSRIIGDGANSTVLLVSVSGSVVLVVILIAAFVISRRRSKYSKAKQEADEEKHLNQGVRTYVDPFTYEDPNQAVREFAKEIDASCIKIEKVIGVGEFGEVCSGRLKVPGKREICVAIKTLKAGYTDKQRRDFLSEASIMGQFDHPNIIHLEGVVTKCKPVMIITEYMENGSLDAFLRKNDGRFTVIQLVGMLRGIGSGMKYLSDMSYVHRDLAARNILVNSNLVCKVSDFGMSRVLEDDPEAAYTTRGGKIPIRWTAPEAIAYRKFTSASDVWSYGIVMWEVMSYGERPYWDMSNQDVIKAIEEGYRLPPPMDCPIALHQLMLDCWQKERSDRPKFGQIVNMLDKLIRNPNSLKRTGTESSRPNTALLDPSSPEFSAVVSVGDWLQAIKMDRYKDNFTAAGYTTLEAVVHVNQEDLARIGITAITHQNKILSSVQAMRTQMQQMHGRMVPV
Ephrin type-A receptor 2 (Homo sapiens), sequence (P29317 whole entry): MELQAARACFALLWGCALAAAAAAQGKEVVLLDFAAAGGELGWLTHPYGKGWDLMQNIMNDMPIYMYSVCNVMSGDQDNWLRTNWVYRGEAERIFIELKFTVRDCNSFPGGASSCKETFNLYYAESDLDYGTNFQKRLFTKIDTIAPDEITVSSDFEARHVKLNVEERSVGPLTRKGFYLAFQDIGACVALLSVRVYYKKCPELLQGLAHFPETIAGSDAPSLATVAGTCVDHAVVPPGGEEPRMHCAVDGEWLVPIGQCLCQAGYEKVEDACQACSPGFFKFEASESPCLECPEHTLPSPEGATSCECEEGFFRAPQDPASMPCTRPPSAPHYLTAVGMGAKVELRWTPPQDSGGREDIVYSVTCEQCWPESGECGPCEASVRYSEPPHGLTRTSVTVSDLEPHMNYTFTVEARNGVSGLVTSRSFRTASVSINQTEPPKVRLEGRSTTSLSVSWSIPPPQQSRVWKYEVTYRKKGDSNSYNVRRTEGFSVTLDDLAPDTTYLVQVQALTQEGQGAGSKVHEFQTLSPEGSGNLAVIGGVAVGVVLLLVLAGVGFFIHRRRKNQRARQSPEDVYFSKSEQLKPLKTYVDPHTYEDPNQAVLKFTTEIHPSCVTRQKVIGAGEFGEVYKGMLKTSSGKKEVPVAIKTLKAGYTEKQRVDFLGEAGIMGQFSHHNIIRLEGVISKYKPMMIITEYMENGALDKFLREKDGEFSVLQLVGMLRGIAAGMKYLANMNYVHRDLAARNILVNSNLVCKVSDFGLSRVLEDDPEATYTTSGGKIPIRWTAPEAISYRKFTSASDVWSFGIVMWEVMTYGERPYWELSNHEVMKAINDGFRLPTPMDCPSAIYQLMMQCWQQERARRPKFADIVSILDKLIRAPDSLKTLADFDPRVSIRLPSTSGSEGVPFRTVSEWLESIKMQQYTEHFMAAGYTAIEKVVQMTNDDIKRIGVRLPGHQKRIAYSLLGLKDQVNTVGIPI

Usually residual activity stands for the signal under treatment as a percentage of the control signal. As for `CCc1nc(-c2ccc(OC)cc2)[nH]c1-c1ccncc1`, the residual activity in test [1] was 34%; in test [2] it was 105%; in test [3], 105%; in [4] it was 114%; in test [5] it was 109%; in test [6] it was 116%. Moreover, the residual activity in test [7] is 104%; in [8], 114%; in [9] it was 100%.

Turning to `O=C1c2ccccc2-c2nc3nnnn3nc21`, the residual activity in test [10] turned out to be 108%; in test [11], 114%; in test [12], 101%; in test [1], 100%; in test [13], 100%; in test [14], 123%. Moreover, the residual activity in test [2] is 107%; in test [3] it was 116%; in [4], 115%; in test [5], 102%; in [6], 115%; in test [7], 124%.

With `O=C1Nc2ccc3ncsc3c2/C1=C/c1c[nH]cn1`, the residual activity in test [10] was 1%; in test [11], 1%; in test [12], 1%; in test [1], -5%; in [13] it was 58%; in test [14] it was 24%. Besides, the residual activity in test [2] is 77%; in test [3], 31%; in test [15], 82%; in test [16], 28%; in test [4], 102%; in test [5], 68%. The residual activity in test [6] worked out at 89%; in test [7] it was 42%; in test [8] it was 77%; in test [9] it was 17%; in test [17] it was 95%; in test [18] it was 72%. The residual activity in test [19] was found to be 60%.

In the case of `O=[N+]([O-])/C=C/c1ccc2c(c1)OCO2`, the residual activity in [10] came to 119%; in test [11], 63%; in test [12] it was 101%; in test [1], 106%; in test [13], 95%; in test [14], 102%. Also, the residual activity in [2] was 106%; in [3], 115%; in test [15], 115%; in [16], 95%; in test [4], 112%; in test [5], 100%. The residual activity is 103% in [6]; 93% in test [7]; 95% in test [8]; 89% in [9]; 100% in [17]; 103% in test [18]. Further, the residual activity in test [19] turned out to be 115%.

(Values after ChEMBL document CHEMBL2218924, “A broad activity screen in support of a chemogenomic map for kinase signalling research and drug discovery” (Biochem J, 2013).)
